Hit rate of the full screen: of about 5,500 compounds, about 2,000 (36%) were called active. Not shown: some 18% with an inconclusive outcome. No stated cut-off is given here; in the data, active means normalized growth mostly below about 0.91 (no sharp cut-off); inconclusive means no clear call, values can overlap the other calls; inactive means mostly above about 0.92. This is one part of the list.
Assay: chemical genetic growth profiling, strain panel (AID 1159580);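 further: tested at 20 µM; growth read once vehicle control cultures reached saturation at 30 °C; 1 = growth at the plate median or of vehicle wells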
Conditions: growth OD

Measured: normalized growth

CN[C@@H](C)[C@@H](O)c1ccccc1
inactive: S. cerevisiae deletion strains, locus YKL068W, stronger effect = lower value 0.978 | S. cerevisiae deletion strains, locus YKL085W, strain MDH1 (second series), stronger effect = lower value 0.992 | S. cerevisiae deletion strains, locus YKL085W, strain MDH1, stronger effect = lower value 0.992 | S. cerevisiae deletion strains, locus YKL160W, strain elf1, stronger effect = lower value 0.968 | S. cerevisiae deletion strains, locus YKL190W, strain CNB1, stronger effect = lower value 0.998 | S. cerevisiae deletion strains, locus YKR001C, strain vps1, stronger effect = lower value 0.978 | S. cerevisiae deletion strains, locus YKR026C, strain gcn3, stronger effect = lower value 0.994 | S. cerevisiae deletion strains, locus YKR091W, strain srl3, stronger effect = lower value 1 | S. cerevisiae deletion strains, locus YLL001W, strain dnm1, stronger effect = lower value 1.01 | S. cerevisiae deletion strains, locus YLL026W, stronger effect = lower value 1.01 | S. cerevisiae deletion strains, locus YLL041C, strain sdh2, stronger effect = lower value 1 | S. cerevisiae deletion strains, locus YLR027C, strain aat2, stronger effect = lower value 1 | S. cerevisiae deletion strains, locus YLR039C, strain RIC1, stronger effect = lower value 0.966 | S. cerevisiae deletion strains, locus YLR058C, strain SHM2, stronger effect = lower value 0.988 | S. cerevisiae deletion strains, locus YLR102C, strain apc9, stronger effect = lower value 0.99 | S. cerevisiae deletion strains, locus YLR113W, strain HOG1, stronger effect = lower value 0.984 | S. cerevisiae deletion strains, locus YLR221C, strain rsa3, stronger effect = lower value 0.994 | S. cerevisiae deletion strains, locus YLR258W, strain gsy2, stronger effect = lower value 0.981 | S. cerevisiae deletion strains, locus YLR262C, strain YPT6 (second series), stronger effect = lower value 1.01 | S. cerevisiae deletion strains, locus YLR262C, strain YPT6, stronger effect = lower value 0.914 | S. cerevisiae deletion strains, locus YLR268W, strain sec22, stronger effect = lower value 0.983 | S. cerevisiae deletion strains, locus YLR320W, strain mms22, stronger effect = lower value 0.985 | S. cerevisiae deletion strains, locus YLR330W, strain CHS5, stronger effect = lower value 0.987 | S. cerevisiae deletion strains, locus YLR342W, strain FKS1 (second series), stronger effect = lower value 0.99 | S. cerevisiae deletion strains, locus YLR342W, strain FKS1, stronger effect = lower value 1.01 | S. cerevisiae deletion strains, locus YLR357W, strain rsc2, stronger effect = lower value 0.972 | S. cerevisiae deletion strains, locus YLR370C, strain arc18, stronger effect = lower value 0.982 | S. cerevisiae deletion strains, locus YLR371W, strain rom2, stronger effect = lower value 0.981 | S. cerevisiae deletion strains, locus YLR384C, strain iki3, stronger effect = lower value 0.993 | S. cerevisiae deletion strains, locus YLR418C, strain cdc73, stronger effect = lower value 1.02 | S. cerevisiae deletion strains, locus YML016C, strain PPZ1, stronger effect = lower value 0.987 | S. cerevisiae deletion strains, locus YML032C, strain rad52, stronger effect = lower value 0.979 | S. cerevisiae deletion strains, locus YML120C, strain ndi1, stronger effect = lower value 1.01 | S. cerevisiae deletion strains, locus YML124C, strain tub3, stronger effect = lower value 0.99 | S. cerevisiae deletion strains, locus YMR058W, strain fet3, stronger effect = lower value 1.01 | S. cerevisiae deletion strains, locus YMR078C, strain ctf18, stronger effect = lower value 0.985 | S. cerevisiae deletion strains, locus YMR125W, strain sto1, stronger effect = lower value 0.985 | S. cerevisiae deletion strains, locus YMR129W, stronger effect = lower value 0.976 | S. cerevisiae deletion strains, locus YMR205C, strain PFK2, stronger effect = lower value 0.984 | S. cerevisiae deletion strains, locus YMR223W, strain ubp8, stronger effect = lower value 0.985 | S. cerevisiae deletion strains, locus YMR231W, strain pep5, stronger effect = lower value 0.998 | S. cerevisiae deletion strains, locus YMR263W, strain SAP30, stronger effect = lower value 1.01 | S. cerevisiae deletion strains, locus YMR307W, strain GAS1, stronger effect = lower value 0.881 | S. cerevisiae deletion strains, locus YNL067W, strain RPL9B, stronger effect = lower value 1.04 | S. cerevisiae deletion strains, locus YNL071W, strain lat1, stronger effect = lower value 1.01 | S. cerevisiae deletion strains, locus YNL183C, strain NPR1, stronger effect = lower value 0.978 | S. cerevisiae deletion strains, locus YNL209W, strain ssb2, stronger effect = lower value 0.978 | S. cerevisiae deletion strains, locus YNL233W, strain BNI4, stronger effect = lower value 1.05 | S. cerevisiae deletion strains, locus YNL248C, strain rpa49, stronger effect = lower value 0.986 | S. cerevisiae deletion strains, locus YNL250W, strain rad50, stronger effect = lower value 0.99 | S. cerevisiae deletion strains, locus YNL271C, strain bni1, stronger effect = lower value 0.976 | S. cerevisiae deletion strains, locus YNL298W, strain CLA4, stronger effect = lower value 0.97 | S. cerevisiae deletion strains, locus YNL307C, strain MCK1, stronger effect = lower value 0.992 | S. cerevisiae deletion strains, locus YNL322C, strain KRE1 (second series), stronger effect = lower value 0.977 | S. cerevisiae deletion strains, locus YNR049C, strain mso1, stronger effect = lower value 0.998 | S. cerevisiae deletion strains, locus YNR052C, strain pop2, stronger effect = lower value 0.997 | S. cerevisiae deletion strains, locus YOL006C, strain TOP1, stronger effect = lower value 1.07 | S. cerevisiae deletion strains, locus YOL012C, strain htz1 1.99 | S. cerevisiae deletion strains, locus YOL147C, strain pex11, stronger effect = lower value 0.993 | S. cerevisiae deletion strains, locus YOR001W, strain rrp6, stronger effect = lower value 0.997 | S. cerevisiae deletion strains, locus YOR061W, strain CKA2, stronger effect = lower value 0.971 | S. cerevisiae deletion strains, locus YOR069W, strain VPS5, stronger effect = lower value 0.986 | S. cerevisiae deletion strains, locus YOR070C, strain gyp1, stronger effect = lower value 0.984 | S. cerevisiae deletion strains, locus YOR080W, strain dia2, stronger effect = lower value 0.994 | S. cerevisiae deletion strains, locus YOR083W, strain WHI5, stronger effect = lower value 0.961 | S. cerevisiae deletion strains, locus YOR106W, strain vam3, stronger effect = lower value 1.01 | S. cerevisiae deletion strains, locus YOR136W, strain idh2, stronger effect = lower value 0.991 | S. cerevisiae deletion strains, locus YOR144C, strain elg1, stronger effect = lower value 0.987 | S. cerevisiae deletion strains, locus YOR184W, strain ser1, stronger effect = lower value 0.987 | S. cerevisiae deletion strains, locus YOR231W, strain MKK1, stronger effect = lower value 0.98 | S. cerevisiae deletion strains, locus YOR265W, strain rbl2, stronger effect = lower value 1 | S. cerevisiae deletion strains, locus YOR270C, strain vph1, stronger effect = lower value 1.04 | S. cerevisiae deletion strains, locus YOR290C, strain snf2, stronger effect = lower value 0.972 | S. cerevisiae deletion strains, locus YOR316C, strain cot1, stronger effect = lower value 0.986 | S. cerevisiae deletion strains, locus YPL051W, strain arl3, stronger effect = lower value 0.99 | S. cerevisiae deletion strains, locus YPL078C, strain atp4, stronger effect = lower value 1.02 | S. cerevisiae deletion strains, locus YPL106C, strain sse1, stronger effect = lower value 0.937 | S. cerevisiae deletion strains, locus YPL240C, strain hsp82, stronger effect = lower value 0.993 | S. cerevisiae deletion strains, locus YPL241C, strain CIN2, stronger effect = lower value 0.979 | S. cerevisiae deletion strains, locus YPL256C, strain CLN2, stronger effect = lower value 1.03 | S. cerevisiae deletion strains, locus YPR119W, strain clb2, stronger effect = lower value 0.983 | S. cerevisiae deletion strains, locus YPR141C, strain kar3, stronger effect = lower value 0.989 | S. cerevisiae deletion strains, locus YPR163C, strain tif3, stronger effect = lower value 0.989 | S. cerevisiae deletion strains, locus YPR167C, strain met16, stronger effect = lower value 0.988 | S. cerevisiae deletion strains, strain wtn01, stronger effect = lower value 1 | S. cerevisiae strains, strain wild type, stronger effect = lower value 0.987

From PubChem BioAssay AID1159580 (chemical genetic matrix, 2015)
